Measured values reported in the supplement of paper PMC11732987, “Enantioselective OTUD7B fragment discovery through chemoproteomics screening and high-throughput optimisation” (Communications Chemistry, 2025).

Columns and labels:
Assay in all cases: log2 ratio of Biotin-Ahx-Ub-VS probe labelling (fragment/DMSO); higher = less target engagement (more negative = stronger competition), active = hit call of the paper (q ≤ 0.05, log2 ratio ≤ -1)
Conditions in all cases: compound concentration: 200 uM; treatment time: 3 h
USP42 = target: T1, USP42 (UniProt Q9H9J4)
T1 sequence (whole entry): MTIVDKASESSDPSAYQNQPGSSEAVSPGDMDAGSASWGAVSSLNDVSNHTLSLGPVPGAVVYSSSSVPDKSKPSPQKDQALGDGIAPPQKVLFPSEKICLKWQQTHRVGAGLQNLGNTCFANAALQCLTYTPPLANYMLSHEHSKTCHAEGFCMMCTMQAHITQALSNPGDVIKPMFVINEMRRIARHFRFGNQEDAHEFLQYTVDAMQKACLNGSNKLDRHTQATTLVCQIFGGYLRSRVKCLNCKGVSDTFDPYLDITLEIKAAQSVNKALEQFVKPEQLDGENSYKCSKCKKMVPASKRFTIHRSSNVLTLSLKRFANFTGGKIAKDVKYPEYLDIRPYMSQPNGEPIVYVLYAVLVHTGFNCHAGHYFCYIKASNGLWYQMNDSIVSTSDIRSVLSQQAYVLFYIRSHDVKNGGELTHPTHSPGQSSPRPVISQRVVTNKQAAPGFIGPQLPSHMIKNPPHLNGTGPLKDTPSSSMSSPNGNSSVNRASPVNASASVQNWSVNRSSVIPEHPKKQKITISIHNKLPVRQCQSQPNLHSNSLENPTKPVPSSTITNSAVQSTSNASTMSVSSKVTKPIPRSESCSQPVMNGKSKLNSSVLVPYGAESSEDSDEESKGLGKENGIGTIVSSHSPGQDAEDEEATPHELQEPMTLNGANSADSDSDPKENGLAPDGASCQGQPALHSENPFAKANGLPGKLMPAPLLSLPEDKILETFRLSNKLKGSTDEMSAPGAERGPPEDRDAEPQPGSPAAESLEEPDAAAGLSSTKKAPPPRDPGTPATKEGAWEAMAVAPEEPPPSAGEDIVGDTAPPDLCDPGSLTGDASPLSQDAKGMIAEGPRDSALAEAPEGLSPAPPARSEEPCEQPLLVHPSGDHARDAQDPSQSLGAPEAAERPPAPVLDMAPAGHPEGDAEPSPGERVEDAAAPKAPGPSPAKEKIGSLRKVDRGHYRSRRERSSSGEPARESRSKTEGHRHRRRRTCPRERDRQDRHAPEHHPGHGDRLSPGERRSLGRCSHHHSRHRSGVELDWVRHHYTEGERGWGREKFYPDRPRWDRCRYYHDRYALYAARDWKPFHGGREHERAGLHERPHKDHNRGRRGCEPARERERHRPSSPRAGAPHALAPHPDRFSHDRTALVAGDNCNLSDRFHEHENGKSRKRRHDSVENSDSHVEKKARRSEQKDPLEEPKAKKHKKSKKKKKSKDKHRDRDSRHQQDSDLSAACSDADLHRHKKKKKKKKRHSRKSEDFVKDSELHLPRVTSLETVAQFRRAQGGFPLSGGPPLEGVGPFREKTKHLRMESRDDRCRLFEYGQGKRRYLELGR
Procedure, shortened: (§1)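 HEK293T lysate (495 µg per sample, in Tris/CHAPS/IGEPAL buffer with protease inhibitors) was treated in triplicate with fragment at 200 µM or with DMSO for 3 h. It was then treated with Biotin-Ahx-Ub-VS (0.5 µM final) for 1 h. Labelled DUBs were NeutrAvidin-enriched, digested with LysC and trypsin, and run by diaPASEF LC-MS/MS. Spectronaut label-free quantities were global-median-normalised. Values are average log2 ratios fragment/DMSO by unpaired t-test, using proteins with ≥2 unique peptides.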

USP46 = USP46 (UniProt P62068)
USP46, sequence (P62068 whole entry): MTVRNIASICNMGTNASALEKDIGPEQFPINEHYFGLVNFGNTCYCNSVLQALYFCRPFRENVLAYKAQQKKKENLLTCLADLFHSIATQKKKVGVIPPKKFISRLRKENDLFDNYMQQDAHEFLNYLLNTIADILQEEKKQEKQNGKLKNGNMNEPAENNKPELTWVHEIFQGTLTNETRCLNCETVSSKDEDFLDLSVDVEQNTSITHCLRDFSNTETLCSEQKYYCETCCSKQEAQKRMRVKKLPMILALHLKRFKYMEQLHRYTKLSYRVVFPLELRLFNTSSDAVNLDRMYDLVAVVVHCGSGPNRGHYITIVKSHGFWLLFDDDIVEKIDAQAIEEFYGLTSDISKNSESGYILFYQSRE
Procedure, shortened: as §1

USP47 = target: T2, USP47 (UniProt Q96K76)
T2 sequence (whole entry): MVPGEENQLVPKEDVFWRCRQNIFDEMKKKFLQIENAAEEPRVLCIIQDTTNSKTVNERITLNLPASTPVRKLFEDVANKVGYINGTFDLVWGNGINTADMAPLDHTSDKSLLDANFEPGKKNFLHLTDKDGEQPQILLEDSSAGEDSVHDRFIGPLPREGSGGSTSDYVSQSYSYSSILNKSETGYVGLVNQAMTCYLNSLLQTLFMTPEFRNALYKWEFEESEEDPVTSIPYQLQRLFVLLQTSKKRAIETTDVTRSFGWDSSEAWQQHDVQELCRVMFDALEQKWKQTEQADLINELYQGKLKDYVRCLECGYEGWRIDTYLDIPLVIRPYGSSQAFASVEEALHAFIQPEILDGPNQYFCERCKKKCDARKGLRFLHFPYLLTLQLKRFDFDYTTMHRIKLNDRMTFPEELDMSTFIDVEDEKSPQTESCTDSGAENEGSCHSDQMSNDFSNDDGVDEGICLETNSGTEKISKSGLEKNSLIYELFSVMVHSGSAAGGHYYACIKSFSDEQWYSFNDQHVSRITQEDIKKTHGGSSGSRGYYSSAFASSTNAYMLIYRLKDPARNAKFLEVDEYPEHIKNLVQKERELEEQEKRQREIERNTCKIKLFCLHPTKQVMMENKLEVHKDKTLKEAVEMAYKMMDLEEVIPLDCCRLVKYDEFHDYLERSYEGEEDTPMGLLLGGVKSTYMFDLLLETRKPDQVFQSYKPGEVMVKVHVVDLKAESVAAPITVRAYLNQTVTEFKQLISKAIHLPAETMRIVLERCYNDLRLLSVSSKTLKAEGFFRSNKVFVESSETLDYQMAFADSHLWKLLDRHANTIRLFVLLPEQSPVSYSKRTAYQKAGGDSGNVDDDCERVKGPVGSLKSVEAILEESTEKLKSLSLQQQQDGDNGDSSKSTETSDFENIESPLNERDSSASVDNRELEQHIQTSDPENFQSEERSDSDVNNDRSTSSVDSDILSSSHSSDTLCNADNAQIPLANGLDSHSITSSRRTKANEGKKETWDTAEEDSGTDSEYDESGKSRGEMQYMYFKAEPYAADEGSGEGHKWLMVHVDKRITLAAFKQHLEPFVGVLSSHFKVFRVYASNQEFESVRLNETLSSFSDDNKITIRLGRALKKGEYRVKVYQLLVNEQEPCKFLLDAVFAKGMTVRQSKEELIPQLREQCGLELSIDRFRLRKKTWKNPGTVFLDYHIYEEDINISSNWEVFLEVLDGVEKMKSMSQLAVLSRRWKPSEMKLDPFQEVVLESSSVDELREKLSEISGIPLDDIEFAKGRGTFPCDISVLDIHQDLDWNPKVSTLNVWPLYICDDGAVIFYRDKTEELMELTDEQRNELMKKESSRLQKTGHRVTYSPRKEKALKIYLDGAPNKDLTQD
Procedure, shortened: as §1

USP48 = target: T3, USP48 (UniProt Q86UV5)
T3 sequence (whole entry): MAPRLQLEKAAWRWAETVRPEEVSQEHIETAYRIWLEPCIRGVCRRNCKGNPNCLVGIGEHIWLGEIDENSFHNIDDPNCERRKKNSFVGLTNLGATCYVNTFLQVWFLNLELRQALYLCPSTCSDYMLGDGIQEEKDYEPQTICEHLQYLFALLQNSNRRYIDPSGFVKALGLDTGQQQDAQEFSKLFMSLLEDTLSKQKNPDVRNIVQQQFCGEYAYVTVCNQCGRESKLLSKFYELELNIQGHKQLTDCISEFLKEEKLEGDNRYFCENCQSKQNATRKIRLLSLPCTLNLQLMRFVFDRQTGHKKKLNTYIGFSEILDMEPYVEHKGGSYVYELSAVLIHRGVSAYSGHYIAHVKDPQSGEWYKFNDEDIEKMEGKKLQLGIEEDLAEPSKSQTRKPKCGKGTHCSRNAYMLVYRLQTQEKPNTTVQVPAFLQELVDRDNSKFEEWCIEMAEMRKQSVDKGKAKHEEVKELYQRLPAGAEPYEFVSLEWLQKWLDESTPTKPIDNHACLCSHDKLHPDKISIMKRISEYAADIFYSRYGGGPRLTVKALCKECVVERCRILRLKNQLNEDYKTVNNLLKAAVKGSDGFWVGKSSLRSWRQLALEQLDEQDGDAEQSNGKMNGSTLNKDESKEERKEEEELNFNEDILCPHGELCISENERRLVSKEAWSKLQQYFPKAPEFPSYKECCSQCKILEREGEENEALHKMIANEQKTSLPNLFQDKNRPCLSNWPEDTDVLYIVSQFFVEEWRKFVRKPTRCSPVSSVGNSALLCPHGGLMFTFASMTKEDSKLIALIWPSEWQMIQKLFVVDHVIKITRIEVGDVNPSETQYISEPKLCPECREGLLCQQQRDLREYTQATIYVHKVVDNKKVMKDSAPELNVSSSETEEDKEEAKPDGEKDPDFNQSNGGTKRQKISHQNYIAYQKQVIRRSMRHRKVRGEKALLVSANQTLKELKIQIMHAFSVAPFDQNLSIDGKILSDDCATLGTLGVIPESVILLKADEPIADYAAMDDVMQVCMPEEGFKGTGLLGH
Procedure, shortened: as §1

USP5 = target: T4, USP5 (UniProt P45974)
T4 sequence (whole entry): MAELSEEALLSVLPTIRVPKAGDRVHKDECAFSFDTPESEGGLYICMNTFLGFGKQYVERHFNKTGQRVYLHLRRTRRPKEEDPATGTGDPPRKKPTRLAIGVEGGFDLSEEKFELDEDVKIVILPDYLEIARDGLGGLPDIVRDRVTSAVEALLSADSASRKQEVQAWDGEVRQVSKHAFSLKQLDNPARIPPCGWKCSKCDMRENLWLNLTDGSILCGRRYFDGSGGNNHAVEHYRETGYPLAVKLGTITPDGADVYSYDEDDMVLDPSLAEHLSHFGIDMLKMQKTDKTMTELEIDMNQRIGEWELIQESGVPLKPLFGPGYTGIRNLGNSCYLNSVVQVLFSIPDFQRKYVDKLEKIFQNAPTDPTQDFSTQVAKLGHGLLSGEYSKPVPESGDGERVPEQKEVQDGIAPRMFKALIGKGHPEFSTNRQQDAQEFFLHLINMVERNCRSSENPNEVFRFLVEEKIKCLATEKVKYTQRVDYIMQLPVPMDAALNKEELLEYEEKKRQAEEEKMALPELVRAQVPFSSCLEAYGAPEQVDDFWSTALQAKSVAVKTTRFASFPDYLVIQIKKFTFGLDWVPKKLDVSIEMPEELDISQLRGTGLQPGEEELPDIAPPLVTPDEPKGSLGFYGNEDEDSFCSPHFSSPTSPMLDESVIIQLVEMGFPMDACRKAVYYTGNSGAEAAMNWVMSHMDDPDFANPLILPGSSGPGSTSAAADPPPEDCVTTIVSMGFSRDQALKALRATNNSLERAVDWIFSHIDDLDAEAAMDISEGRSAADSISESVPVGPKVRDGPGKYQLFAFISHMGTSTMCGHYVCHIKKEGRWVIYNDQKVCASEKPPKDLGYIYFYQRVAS
Procedure, shortened: as §1

USP54 = USP54 (UniProt Q70EL1)
USP54, sequence (Q70EL1 whole entry): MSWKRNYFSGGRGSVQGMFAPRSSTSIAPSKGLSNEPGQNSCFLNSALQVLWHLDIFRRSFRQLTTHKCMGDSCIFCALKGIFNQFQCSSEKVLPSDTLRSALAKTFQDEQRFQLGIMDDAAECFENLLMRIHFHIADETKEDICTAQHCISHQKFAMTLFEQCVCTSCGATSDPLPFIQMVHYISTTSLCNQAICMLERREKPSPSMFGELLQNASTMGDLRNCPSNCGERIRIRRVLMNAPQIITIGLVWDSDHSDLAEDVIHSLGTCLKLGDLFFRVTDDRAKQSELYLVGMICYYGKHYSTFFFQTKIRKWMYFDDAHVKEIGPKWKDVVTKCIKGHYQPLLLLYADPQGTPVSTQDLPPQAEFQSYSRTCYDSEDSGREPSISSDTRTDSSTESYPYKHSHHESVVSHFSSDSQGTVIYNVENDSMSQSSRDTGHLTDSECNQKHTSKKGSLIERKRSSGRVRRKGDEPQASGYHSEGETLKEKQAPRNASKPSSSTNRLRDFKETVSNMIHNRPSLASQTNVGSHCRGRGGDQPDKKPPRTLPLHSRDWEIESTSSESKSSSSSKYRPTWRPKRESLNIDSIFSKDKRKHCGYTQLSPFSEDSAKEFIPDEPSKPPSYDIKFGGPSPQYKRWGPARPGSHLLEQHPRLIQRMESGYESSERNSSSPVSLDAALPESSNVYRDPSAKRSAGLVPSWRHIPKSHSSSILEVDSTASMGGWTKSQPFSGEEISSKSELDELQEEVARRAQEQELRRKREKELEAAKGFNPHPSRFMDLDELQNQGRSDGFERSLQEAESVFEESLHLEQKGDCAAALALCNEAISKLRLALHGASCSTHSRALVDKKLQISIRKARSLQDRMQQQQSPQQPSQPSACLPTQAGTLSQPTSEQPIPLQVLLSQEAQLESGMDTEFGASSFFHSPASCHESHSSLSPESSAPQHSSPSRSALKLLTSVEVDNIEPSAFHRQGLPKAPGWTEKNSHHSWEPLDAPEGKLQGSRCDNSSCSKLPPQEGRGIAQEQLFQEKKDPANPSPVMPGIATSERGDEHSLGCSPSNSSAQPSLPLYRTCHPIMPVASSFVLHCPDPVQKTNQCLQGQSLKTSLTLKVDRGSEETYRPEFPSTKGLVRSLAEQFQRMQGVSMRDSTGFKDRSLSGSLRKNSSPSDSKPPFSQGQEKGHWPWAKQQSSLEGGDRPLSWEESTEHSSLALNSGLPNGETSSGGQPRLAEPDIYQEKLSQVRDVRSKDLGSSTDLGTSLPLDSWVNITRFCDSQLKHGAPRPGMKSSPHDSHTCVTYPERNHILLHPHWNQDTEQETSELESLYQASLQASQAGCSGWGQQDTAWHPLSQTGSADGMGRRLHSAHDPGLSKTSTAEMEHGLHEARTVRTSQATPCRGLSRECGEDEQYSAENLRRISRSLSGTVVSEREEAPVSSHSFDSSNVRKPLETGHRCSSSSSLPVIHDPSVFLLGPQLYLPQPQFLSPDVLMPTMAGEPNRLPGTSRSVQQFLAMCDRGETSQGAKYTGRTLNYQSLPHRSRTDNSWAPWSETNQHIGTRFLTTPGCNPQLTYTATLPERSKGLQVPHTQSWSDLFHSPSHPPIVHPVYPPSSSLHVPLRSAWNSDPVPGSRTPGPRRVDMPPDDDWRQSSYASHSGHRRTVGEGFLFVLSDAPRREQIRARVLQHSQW
Procedure, shortened: as §1

USP7 = USP7 (UniProt Q93009)
Procedure, shortened: as §1

USP8 = target: T5, USP8 (UniProt P40818)
T5 sequence (whole entry): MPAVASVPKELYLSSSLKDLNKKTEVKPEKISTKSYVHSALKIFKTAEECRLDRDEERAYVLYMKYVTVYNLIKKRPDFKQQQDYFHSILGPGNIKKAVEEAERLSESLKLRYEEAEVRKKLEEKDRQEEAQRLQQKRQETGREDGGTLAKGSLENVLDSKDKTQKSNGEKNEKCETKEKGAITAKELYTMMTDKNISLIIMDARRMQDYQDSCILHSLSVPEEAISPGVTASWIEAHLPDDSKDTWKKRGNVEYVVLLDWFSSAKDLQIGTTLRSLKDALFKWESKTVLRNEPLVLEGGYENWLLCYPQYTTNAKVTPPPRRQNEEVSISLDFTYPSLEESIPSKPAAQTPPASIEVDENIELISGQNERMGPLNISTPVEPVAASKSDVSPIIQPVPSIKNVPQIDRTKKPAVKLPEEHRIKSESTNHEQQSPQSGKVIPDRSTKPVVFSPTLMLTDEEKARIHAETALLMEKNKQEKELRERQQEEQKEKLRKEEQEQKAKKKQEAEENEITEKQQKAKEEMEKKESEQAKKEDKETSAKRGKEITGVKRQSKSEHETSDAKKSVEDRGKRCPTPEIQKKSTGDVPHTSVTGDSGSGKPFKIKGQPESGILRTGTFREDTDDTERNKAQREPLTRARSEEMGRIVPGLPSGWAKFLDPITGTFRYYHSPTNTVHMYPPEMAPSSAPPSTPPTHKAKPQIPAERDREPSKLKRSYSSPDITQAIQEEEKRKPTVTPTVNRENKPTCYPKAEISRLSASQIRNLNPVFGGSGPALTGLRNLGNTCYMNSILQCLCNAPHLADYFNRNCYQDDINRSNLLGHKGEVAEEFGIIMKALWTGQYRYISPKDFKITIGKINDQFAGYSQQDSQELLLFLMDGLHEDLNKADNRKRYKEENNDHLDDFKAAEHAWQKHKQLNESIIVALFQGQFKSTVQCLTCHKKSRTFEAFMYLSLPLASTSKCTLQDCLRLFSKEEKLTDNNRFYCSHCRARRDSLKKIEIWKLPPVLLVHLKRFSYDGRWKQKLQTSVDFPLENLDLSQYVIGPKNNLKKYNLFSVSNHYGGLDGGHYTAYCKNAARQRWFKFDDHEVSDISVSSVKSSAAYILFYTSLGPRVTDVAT
Procedure, shortened: as §1

USP9X = USP9X (UniProt Q93008)
USP9X, sequence (Q93008 whole entry): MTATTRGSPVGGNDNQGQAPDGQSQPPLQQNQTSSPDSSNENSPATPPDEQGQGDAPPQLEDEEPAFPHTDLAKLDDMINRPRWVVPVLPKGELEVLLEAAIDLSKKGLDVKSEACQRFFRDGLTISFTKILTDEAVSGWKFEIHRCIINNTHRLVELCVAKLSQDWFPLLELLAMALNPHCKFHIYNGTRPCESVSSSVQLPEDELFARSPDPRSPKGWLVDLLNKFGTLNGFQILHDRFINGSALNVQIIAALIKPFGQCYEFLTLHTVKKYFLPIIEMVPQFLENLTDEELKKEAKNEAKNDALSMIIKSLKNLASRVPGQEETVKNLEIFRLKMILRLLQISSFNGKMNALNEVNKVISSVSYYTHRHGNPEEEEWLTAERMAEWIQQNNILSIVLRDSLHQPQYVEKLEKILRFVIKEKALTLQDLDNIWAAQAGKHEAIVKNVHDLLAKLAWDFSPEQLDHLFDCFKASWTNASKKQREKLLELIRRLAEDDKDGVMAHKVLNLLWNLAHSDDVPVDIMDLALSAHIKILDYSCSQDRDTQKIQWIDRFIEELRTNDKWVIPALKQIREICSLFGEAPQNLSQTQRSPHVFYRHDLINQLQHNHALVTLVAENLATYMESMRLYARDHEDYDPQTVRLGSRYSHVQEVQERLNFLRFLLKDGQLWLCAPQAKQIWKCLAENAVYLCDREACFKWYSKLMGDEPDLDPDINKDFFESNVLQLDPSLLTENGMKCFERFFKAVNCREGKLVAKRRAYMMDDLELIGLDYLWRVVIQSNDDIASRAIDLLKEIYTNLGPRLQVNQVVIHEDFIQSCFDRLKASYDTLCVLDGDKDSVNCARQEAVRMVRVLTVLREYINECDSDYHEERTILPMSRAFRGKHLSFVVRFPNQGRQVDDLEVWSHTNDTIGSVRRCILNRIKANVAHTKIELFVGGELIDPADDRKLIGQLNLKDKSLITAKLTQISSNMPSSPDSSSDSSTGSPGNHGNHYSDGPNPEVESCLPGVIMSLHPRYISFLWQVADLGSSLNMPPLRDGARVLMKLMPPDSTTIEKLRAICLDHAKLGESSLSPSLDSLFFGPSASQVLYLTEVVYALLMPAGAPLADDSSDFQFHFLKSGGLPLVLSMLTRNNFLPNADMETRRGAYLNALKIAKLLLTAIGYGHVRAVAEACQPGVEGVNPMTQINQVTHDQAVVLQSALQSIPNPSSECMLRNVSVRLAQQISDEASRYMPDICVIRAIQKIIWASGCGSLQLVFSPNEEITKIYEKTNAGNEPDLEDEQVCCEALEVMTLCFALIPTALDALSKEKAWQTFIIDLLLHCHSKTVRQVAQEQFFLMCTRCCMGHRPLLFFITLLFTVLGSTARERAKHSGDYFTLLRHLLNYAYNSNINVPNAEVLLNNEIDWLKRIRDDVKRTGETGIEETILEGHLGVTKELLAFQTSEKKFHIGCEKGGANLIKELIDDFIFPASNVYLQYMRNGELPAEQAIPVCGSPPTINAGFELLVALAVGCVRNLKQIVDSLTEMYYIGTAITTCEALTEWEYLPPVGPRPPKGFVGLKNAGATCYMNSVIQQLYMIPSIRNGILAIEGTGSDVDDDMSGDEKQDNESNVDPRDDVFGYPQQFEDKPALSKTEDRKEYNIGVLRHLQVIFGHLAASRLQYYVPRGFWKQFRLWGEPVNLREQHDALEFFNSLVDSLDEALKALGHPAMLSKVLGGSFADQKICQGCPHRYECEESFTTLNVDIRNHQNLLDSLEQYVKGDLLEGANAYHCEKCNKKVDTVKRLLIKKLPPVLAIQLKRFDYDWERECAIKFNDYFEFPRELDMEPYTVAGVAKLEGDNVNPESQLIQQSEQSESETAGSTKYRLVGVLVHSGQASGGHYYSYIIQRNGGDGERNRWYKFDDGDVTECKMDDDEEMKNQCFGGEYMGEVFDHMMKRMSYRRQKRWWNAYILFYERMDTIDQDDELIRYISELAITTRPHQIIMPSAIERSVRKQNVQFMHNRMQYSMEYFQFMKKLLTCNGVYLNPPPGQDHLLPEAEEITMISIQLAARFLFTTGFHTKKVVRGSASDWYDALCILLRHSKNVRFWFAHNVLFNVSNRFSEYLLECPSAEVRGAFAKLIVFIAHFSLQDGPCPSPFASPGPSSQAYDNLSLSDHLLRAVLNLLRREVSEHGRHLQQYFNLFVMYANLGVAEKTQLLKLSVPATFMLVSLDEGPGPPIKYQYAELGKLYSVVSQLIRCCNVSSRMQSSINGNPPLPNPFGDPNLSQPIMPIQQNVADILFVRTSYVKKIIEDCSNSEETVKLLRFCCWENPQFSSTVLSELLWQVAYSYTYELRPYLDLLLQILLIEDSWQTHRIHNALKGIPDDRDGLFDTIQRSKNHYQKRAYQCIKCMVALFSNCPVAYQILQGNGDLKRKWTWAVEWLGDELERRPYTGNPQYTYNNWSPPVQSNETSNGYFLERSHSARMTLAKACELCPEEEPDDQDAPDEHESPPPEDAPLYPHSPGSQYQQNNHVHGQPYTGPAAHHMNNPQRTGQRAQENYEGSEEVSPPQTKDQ
Procedure, shortened: as §1

UniProt O00487 = target: UniProt O00487
UniProt O00487, sequence (O00487 whole entry): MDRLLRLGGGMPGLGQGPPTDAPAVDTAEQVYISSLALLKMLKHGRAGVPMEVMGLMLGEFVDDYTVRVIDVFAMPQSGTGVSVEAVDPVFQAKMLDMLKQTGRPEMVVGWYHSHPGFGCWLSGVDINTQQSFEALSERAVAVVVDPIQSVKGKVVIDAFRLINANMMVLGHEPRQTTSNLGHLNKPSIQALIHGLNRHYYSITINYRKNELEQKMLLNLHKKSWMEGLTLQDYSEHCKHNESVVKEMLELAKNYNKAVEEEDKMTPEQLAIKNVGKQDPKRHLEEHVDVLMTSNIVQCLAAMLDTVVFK
Procedure, shortened: as §1

Measured: log2 ratio of Biotin-Ahx-Ub-VS probe labelling

CCc1c[nH]c(CNC(=O)CCl)n1.Cl
inactive: USP42 0.203 | USP46 -0.136 | USP47 -0.108 | USP48 -0.267 | USP5 -0.335 | USP54 0.304 | USP7 -0.288 | USP8 -0.335 | USP9X -0.236 | UniProt O00487 -0.193
